Experimental data: PMC5540273 (PLoS ONE, 2017)
“And” between values parts separate entries of the source, which are not always exact repeats. Equal values may be shown once. Read-outs that look alike come from different tables or passages of the source.

Assays:
MAP4K4 = settings: concentration: 1 μM, replicates: in singlicate; n = 1
MAP4K5 = settings: concentration: 1 μM, replicates: in singlicate; n = 1
MAPKAPK2 = settings: n = 1
MAPKAPK5 = settings: concentration: 1 μM, replicates: in singlicate; n = 1
MARK1 = settings: n = 1
MARK2 = settings: concentration: 1 μM, replicates: in singlicate; n = 1
MARK3 = settings: concentration: 1 μM, replicates: in singlicate; n = 1
MARK4 = settings: n = 1
MAST1 = settings: concentration: 1 μM, replicates: in singlicate; n = 1
MEK1 = tested on: T1, MEK1; settings: concentration: 1 μM, replicates: in singlicate; n = 1
T1 construct: gene MAP2K1

[1] = concentration: 1 μM, replicates: in singlicate
[2] = concentration: 1 μM,replicates: in singlicate, 1 µM
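Note: KINOMEscan kinase panel screen.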

SMILES | %Inh (MAP4K4) | %Inh (MAP4K5) | %Inh (MAPKAPK2; [1]) | %Inh (MAPKAPK5) | %Inh (MARK1; [1]) | %Inh (MARK2) | %Inh (MARK3) | %Inh (MARK4; [1]) | %Inh (MAST1) | %Inh (MEK1) | %Inh (MAPKAPK2; [2]) | %Inh (MARK1; [2]) | %Inh (MARK4; [2])
Cc1ccc(-c2cc(-c3c[nH]nc3-c3ccccn3)ccn2)cc1 [GW684088] | 58% | 0% | 0% | 0% | 0% | 14% | 0% | 4% | 64% | 9% |  |  | 
Cc1cc(N2Cc3ccccc3C2)nc(Nc2ccc(S(=O)(=O)N3CCOCC3)cc2)n1.Cl [GSK1669917] | 0% | 0% | 4% | 0% | 0% | 0% | 12% | 0% | 0% | 0% |  |  | 
O=S(=O)(c1ccc(-c2ccnc3[nH]ccc23)cc1)N1CCCC1 [GSK846226] | 0% | 0% | 0% | 0% | 0% | 8% | 0% | 0% | 0% | 24% |  |  | 
COc1ccc(CNC(=O)NC2CCN(c3ccnc(Nc4cc(OC)c(OC)c(OC)c4)n3)C2)cc1 (centres unmarked) [GSK1379748] | 0% | 0% | 0% | 0% | 0% | 0% | 0% | 0% | 13% | 0% |  |  | 
CC(C)(C)c1ccc(C(=O)Nc2cn3cc(Cl)ccc3n2)cc1 | 2% | 2% | 0% | 0% | 0% | 78% | 0% | 0% | 0% | 24% |  |  | 
CCCc1ccc(S(=O)(=O)NC2CCN(c3ccnc(Nc4ccc(F)cc4)n3)C2)cc1 (centres unmarked) [GSK1379715] | 0% | 0% | 15% | 0% | 0% | 0% | 0% | 0% | 48% | 0% |  |  | 
Cn1ccc2ncnc(Oc3cccc(C(=O)Nc4ccccc4)c3)c21 | 8% | 0% | 0% | 12% | 13% | 0% | 0% | 6% | 35% | 1% |  |  | 
O=C(O)COc1ncnc2cc(-c3ccc4[nH]ncc4c3)sc12 | 0% | 6% | 0% | 9% | 8% | 20% | 0% | 14% | 0% | 5% |  |  | 
Cc1cccc(-c2nc(Nc3ccc4[nH]ncc4c3)c3ccccc3n2)n1 [GW857175] | 0% | 0% | 0% | 28% | 16% | 0% | 0% | 0% | 1% | 25% |  |  | 
C[C@@H]1CCCCN1c1cc(-c2ccc3c(N)n[nH]c3c2)nc(N)n1 [GSK2258759] | 0% | 0% | 4% | 0% | 0% | 0% | 0% | 0% | 0% | 27% |  |  | 
O=C(Nc1n[nH]c2cc(-c3cccc(F)c3F)ccc12)C1CC1 [SB-733894] | 32% | 0% | 0% | 0% | 27% | 25% | 0% | 7% | 18% | 1% |  |  | 
Cc1c(Cn2ccn3c(=O)cc(N4CCOCC4)nc23)cccc1C(F)(F)F [GSK2289044] | 0% | 0% | 4% | 0% | 0% | 5% | 2% | 0% | 0% | 0% |  |  | 
COc1ccc(C2=C(Nc3cccc(C(=O)O)c3)C(=O)NC2=O)cc1 [SB-390765] | 0% | 0% | 0% | 20% | 3% | 8% | 0% | 0% | 30% | 13% |  |  | 
Cl.Oc1ccc(-c2nc(-c3ccccc3)[nH]c2-c2ccncc2)cc1 [SB-428218] | 0% | 0% | 13% | 0% | 0% | 0% | 0% | 0% | 0% | 0% |  |  | 
CC(=O)Nc1nc2cnc(Nc3cc(NC(=O)c4cccc(CCC#N)c4)ccc3C)nc2s1 | 0% | 0% | 11% | 3% | 14% | 0% | 0% | 12% | 0% | 0% |  |  | 
COc1cc(Nc2nccc(N3CCC(NC(=O)Nc4cc(C)ccc4C)C3)n2)cc(OC)c1OC (centres unmarked) [GSK1379762] | 0% | 0% | 10% | 0% | 0% | 0% | 8% | 9% | 2% | 0% |  |  | 
O=c1cc(N2CCOCC2)nc2n(Cc3cccc(Cl)c3Cl)ccn12 [GSK2286295] | 4% | 0% | 5% | 0% | 0% | 0% | 0% | 0% | 0% | 0% |  |  | 
Cc1csc(-c2nc(Nc3ccncc3)c3ccccc3n2)n1 [GW869640] | 14% | 0% | 0% | 3% | 25% | 13% | 0% | 38% | 60% | 13% |  |  | 

SMILES | %Inh (MAP4K4) | %Inh (MAP4K5) | %Inh (MAPKAPK2; [1]) | %Inh (MAPKAPK5) | %Inh (MARK1; [1]) | %Inh (MARK2) | %Inh (MARK3) | %Inh (MARK4; [1]) | %Inh (MAST1) | %Inh (MEK1) | %Inh (MAPKAPK2; [2]) | %Inh (MARK1; [2]) | %Inh (MARK4; [2])
Cc1cccc(-c2nc(C)cc(Nc3ccncc3)n2)n1 [GSK257997] | 2% | 0% | 20% | 0% | 0% | 0% | 4% | 0% | 0% | 0% |  |  | 
O=C(Nc1n[nH]c2nc(-c3nccs3)c(Br)cc12)C1CC1 [SB-742251] | 4% | 1% | 0% | 0% | 0% | 0% | 0% | 0% | 20% | 0% |  |  | 
O=C(Nc1ccccc1)Nc1cccc(Oc2ccc3nccn3n2)c1 | 0% | 0% | 0% | 0% | 2% | 39% | 0% | 9% | 0% | 0% |  |  | 
Cc1cccc(-c2nc(Nc3ccncc3)c3ccccc3n2)n1 [GW855857] | 0% | 0% | 0% | 0% | 0% | 0% | 32% | 25% | 50% | 0% |  |  | 
Cn1cncc1-c1ccc2ncnc(Nc3ccc(OCc4ccccc4)cc3)c2c1 [GW320571] | 25% | 21% | 21% | 0% | 0% | 0% | 0% | 2% | 0% | 11% |  |  | 
CN(C)CCN(C)C(=O)c1cc(-c2ccncc2)c(-c2ccc(Cl)c(O)c2)o1.Cl.Cl [SB-710397] | 18% | 0% | 2% | 0% | 0% | 0% | 0% | 0% | 10% | 0% |  |  | 
CC(C)(C)c1ccc(C(=O)Nc2cn3cc(-c4cccnc4)ccc3n2)cc1 | 15% | 0% | 0% | 0% | 36% | 27% | 0% | 38% | 0% | 3% |  |  | 
O=C1NC(=O)C(N2CCc3ccccc32)=C1c1ccccc1Cl [SB-373598] | 26% | 24% | 33% | 8% | 9% | 10% | 0% | 17% | 0% | 13% |  |  | 
Cc1ccc(NC(=O)Nc2cc(C(C)(C)C)nn2-c2ccccc2)cc1 [GSK1014915] | 19% | 11% | 25% | 0% | 0% | 0% | 17% | 10% | 0% | 0% |  |  | 
Cc1ccc(C(=O)Nc2ccc(Nc3ccnc4cc(-c5ccccn5)ccc34)cc2O)cc1.Cl [GW440146] | 0% | 70% | 18% | 0% | 0% | 0% | 2% | 4% | 0% | 0% |  |  | 
Cc1cc(-c2ccc3c(c2)CC[C@@H](N[C@@H](C)c2ccccc2)C3)cnc1N.Cl [GW412617] | 17% | 41% | 13% | 0% | 4% | 10% | 32% | 14% | 0% | 0% |  |  | 
Fc1cc(Cl)ccc1Nc1ccnc2cc(-c3ccc(CN4CCCCC4)o3)ccc12 [GW560116] | 0% | 0% | 0% | 0% | 0% | 0% | 0% | 0% | 43% | 4% |  |  | 
Cc1cc(NCC(c2ccccc2)c2ccccc2)nc(NCc2ccc(C(F)(F)F)cc2)n1 [GW497681] | 0% | 0% | 0% | 0% | 0% | 0% | 0% | 0% | 0% | 0% |  |  | 
CSc1nn2c(=O)cc(N3CCOCC3)nc2n1Cc1cccc(C(F)(F)F)c1C [GSK2363608] | 0% | 0% |  | 0% |  | 0% | 0% |  | 0% | 0% | 2% and 27% | 9% and 0% | 15% and 0%
Cc1cccc(-c2nc(Nc3cccc(C(N)=O)c3)c3ccccc3n2)n1 [GW876019] | 0% | 0% | 0% | 0% | 0% | 0% | 45% | 0% | 11% | 97.2% |  |  | 
Cl.O=C(Nc1cccc(-c2nn3ncccc3c2-c2ccnc(Nc3cccnc3)n2)c1)c1c(F)cccc1F [GSK312879] | 2% | 5% | 21% | 0% | 0% | 0% | 0% | 0% | 6% | 0% |  |  | 
COC(=O)c1c(-c2ccccc2)c2cc(OC)ccc2c(=O)n1Cc1ccccc1 | 0% | 0% | 10% | 0% | 19% | 21% | 0% | 22% | 20% | 0% |  |  | 
